Assay results published in PubChem BioAssay (NCI).
Compounds without any hit were thinned out: in the full panel of roughly 83,000, 20% have a hit.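 Assay: single dose, 48 h. Readout: percent growth (0 = no net growth; negative = cell death). Active: <10.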 Active and inactive are the calls of the source.

Each compound was assayed on OVCAR-8 ovarian (assay: NCI-60 one-dose screen, 48 h (100 = growth as untreated, 0 = no growth, -100 = all killed)). Details: 10 µM unless noted.
With `C/C(=N\Nc1ccc(Cl)cn1)c1ccc2ccccc2n1` the growth was 6.73% (active). In the case of `CCOC(=O)c1ccc2n1CCCc1cnc(NC(C)=O)nc1-2`, the growth is reported as 103% (inactive). With `COC(=O)c1ccc2[nH]c(O)c(C(=Nc3ccc(N(C)C(=O)CN4CCN(C)CC4)cc3)c3ccc(C)cc3)c2c1` the growth was -17.8% (active).

Each compound was assayed on OVCAR-5 ovarian in the same assay as above. Details: 10 µM unless noted.
For `Brc1ccc(-c2nc3ccccc3s2)cc1`, the growth was 90.9% (inactive). In the case of `c1cc[c]([Bi]([c]2ccccc2)[c]2ccccc2)cc1`, the growth is reported as 99.3% (inactive). In the case of `O=C1/C(=N\c2cc(=O)[nH]n2S(=O)(=O)c2ccccc2)Nc2ccccc21`, the growth is reported as 105% (inactive). For `COc1ccc(/C=C/C(=O)/C=C/c2cc3ccccc3[nH]c2=O)cc1`, the growth was 125% (inactive). In the case of `C/C=C/C/C=C/[C@H](C)C[C@H](O)[C@@H]1C[C@@H]2O[C@H]2/C=C/[C@@H]2OC(C)(C)O[C@H]2/C=C/C[C@H](C)CC(=O)O1`, the growth is reported as 68.5% (inactive). In the case of `COC1(OC)N=C(N)C2(C#N)C3(C(=O)Nc4ccccc43)C12C#N` (stereo not drawn), the growth is reported as 65.1% (inactive). For `C/C=C/C/C=C/[C@H](C)C[C@H](O)[C@@H]1C[C@@H]2O[C@H]2/C=C/[C@H](O)[C@@H](O)/C=C/C[C@H](C)CC(=O)O1`, the growth was 93.4% (inactive). In the case of `COc1cc(-c2nc3c(c(C)nc4c3nnn4-c3ccccc3)c(=O)o2)cc(OC)c1OC`, the growth is reported as 103% (inactive). In the case of `CCC(C)C1NC(=O)C(CC(C)C)NC(=O)C(C)NC(=O)C(C(C)C)NC(=O)C(CCCCN)NC(=O)C(CC(C)C)NC(=O)C(C(C)C)NC(=O)[C@H](C)NC(=O)C(C(C)CC)NC(=O)C(CCCN=C(N)N)NC(=O)C(CCCCN)NC(=O)C(CCCN=C(N)N)NC(=O)C(CCCCN)NC(=O)C([C@H](C)CC)NC(=O)C(CCCCN)NC1=O` (stereo partly drawn), the growth is reported as 52.6% (inactive). With `COc1ccc(-c2nc(SCC(C)C)nc(Nc3ccc(C(=O)O)cc3)c2C#N)cc1` the growth was 104% (inactive). In the case of `O=S(=O)(O)CCI`, the growth is reported as 108% (inactive). With `Nc1nc2c(c3cnccc13)C(c1cccc(Cl)c1)Cc1cnccc1-2` (stereo not drawn) the growth was 40.4% (inactive). For `Oc1ccccc1\C=N/N=C/C=C/c1ccccc1`, the growth was 112% (inactive). For `COC(=O)c1ccc2[nH]c(O)c(C(=Nc3ccc(N(C)C(=O)CN4CCN(C)CC4)cc3)c3ccc(N)cc3)c2c1`, the growth was 77.8% (inactive). `CC(C)OC(=O)c1ccc2n1CCCc1cnc(Nc3ccccc3)nc1-2` was tested, and the growth was 93.8% (inactive). For `CC(=O)Nc1ccc(C(=O)/C=C/c2ccc(N(C)C)cc2)cc1`, the growth was 106% (inactive). `CCOC(=O)C1=C(c2ccccc2)NC(=O)NC1CN1C(=O)c2ccccc2C1=O` (stereo not drawn) was tested, and the growth was 100% (inactive). In the case of `CC/C(=N\Nc1nc2ccccc2n1C)c1ccccn1`, the growth is reported as 29% (inactive). In the case of `CCCCCCC(C)N(CC(C)(C)O)C(=O)c1ccc([N+](=O)[O-])cc1` (stereo not drawn), the growth is reported as 106% (inactive). In the case of `O=C1C(=O)c2ccccc2C(O)=C1CCCc1ccc(Oc2ccccc2)cc1`, the growth is reported as 110% (inactive). For `C=C[C@]1(C)C=C2C(=O)[C@@]3(O)OC[C@@]4(CCCC(C)(C)C43O)C2(O)C(O)C1` (stereo partly drawn), the growth was 120% (inactive). With `COc1ccc(/C=C2\CCCC3=C2N=C2SC=NN2C3c2ccc(OC)c(OC)c2)cc1OC` (stereo not drawn) the growth was 59.7% (inactive). For `CC(C)(C)c1ccc(OCCOC(=O)CBr)cc1`, the growth was 104% (inactive). For `c1cc(C2CCCCC2)ccc1OCCCCCCN1CCNCC1`, the growth was 41.3% (inactive). With `CCOC(=O)c1c2c(cn1Cc1ccccc1)-c1oncc1CC2` the growth was 88.3% (inactive). With `C/C(=N\Nc1cccc(Cl)n1)c1ccccn1` the growth was 23.5% (inactive). `CC(=O)c1ccc2c(c1)c1ccccc1n2C` was tested, and the growth was 108% (inactive). `CCCCN(CCCC)CCCNc1c2c(nc3ccc(Cl)cc13)CCCC2` was tested, and the growth was 84% (inactive). `COc1ccc(Cn2cc3c(c2)-c2oncc2CC3)cc1OC` was tested, and the growth was 40.3% (inactive). In the case of `C/C(=N\Nc1ccc(Cl)cn1)c1ccccn1`, the growth is reported as 23.1% (inactive). With `NC(=O)c1c(Nc2ccccc2)nn2cc(-c3nc4ccccc4s3)c(N)nc12` the growth was 104% (inactive). In the case of `COC(=O)c1ccc2[nH]c(O)c(C(=Nc3ccc(N(C)C(=O)CN4CCN(C)CC4)cc3)c3cccc(OC)c3)c2c1`, the growth is reported as 33.8% (inactive). In the case of `Cc1nc2c(nnn2-c2ccccc2)c2nc(-c3ccc(Cl)cc3)oc(=O)c12`, the growth is reported as 104% (inactive). For `Clc1ccc(N/N=C(/c2ccccc2)c2ccccn2)nc1`, the growth was 49.3% (inactive). For `COc1ccc(-c2nnc(SCC(=O)Nc3ccc(C(=O)/C=C/c4cc(OC)c(OC)c(OC)c4)cc3)n2-c2ccccc2)cc1OC`, the growth was 19.2% [100 µM] (inactive).
